Laboratory results published in the supplement of paper PMC6411743.
± gives the standard deviation of the averaged measurements. The full data set covers some 6,500 targets. This sample favours those with the largest changes.

Tests used:
Experiment in all cases: NP40-soluble protein abundance relative to vehicle (solubility fold change) (ratio); higher = more soluble protein in presence of ATP
GBP1 = target: T1, GBP1 (UniProt P32455)
T1 sequence (whole entry): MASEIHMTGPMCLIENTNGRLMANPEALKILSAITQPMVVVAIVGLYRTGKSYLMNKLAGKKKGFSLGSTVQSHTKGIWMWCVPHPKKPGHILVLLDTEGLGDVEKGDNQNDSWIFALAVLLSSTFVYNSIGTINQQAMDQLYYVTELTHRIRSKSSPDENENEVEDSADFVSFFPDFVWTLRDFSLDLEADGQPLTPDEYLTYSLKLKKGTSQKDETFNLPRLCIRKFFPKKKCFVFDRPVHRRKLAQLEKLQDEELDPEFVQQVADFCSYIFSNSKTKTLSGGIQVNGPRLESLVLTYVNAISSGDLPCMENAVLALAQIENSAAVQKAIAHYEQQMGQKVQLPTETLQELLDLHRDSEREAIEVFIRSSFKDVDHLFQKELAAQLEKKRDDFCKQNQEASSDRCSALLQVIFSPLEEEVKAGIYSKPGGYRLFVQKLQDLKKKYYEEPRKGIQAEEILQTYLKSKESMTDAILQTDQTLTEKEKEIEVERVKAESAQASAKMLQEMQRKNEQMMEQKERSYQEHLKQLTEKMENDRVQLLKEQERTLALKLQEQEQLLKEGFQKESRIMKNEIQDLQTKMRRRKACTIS
In short: (§1)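 Jurkat crude lysate prepared with a Dounce homogeniser was treated at eight concentrations spanning 0.1 to 10 mM, 10 min at room temperature then 3 min at 37 °C. Solubilisation with 0.8% NP40 and benzonase and ultracentrifugation preceded TMT labelling of the supernatant for LC-MS/MS. Fold change against the detergent-processed vehicle was determined per replicate from vsn-normalised intensities, across three independent experiments.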

NKTR = target: T2, NKTR (UniProt P30414)
T2 sequence (whole entry): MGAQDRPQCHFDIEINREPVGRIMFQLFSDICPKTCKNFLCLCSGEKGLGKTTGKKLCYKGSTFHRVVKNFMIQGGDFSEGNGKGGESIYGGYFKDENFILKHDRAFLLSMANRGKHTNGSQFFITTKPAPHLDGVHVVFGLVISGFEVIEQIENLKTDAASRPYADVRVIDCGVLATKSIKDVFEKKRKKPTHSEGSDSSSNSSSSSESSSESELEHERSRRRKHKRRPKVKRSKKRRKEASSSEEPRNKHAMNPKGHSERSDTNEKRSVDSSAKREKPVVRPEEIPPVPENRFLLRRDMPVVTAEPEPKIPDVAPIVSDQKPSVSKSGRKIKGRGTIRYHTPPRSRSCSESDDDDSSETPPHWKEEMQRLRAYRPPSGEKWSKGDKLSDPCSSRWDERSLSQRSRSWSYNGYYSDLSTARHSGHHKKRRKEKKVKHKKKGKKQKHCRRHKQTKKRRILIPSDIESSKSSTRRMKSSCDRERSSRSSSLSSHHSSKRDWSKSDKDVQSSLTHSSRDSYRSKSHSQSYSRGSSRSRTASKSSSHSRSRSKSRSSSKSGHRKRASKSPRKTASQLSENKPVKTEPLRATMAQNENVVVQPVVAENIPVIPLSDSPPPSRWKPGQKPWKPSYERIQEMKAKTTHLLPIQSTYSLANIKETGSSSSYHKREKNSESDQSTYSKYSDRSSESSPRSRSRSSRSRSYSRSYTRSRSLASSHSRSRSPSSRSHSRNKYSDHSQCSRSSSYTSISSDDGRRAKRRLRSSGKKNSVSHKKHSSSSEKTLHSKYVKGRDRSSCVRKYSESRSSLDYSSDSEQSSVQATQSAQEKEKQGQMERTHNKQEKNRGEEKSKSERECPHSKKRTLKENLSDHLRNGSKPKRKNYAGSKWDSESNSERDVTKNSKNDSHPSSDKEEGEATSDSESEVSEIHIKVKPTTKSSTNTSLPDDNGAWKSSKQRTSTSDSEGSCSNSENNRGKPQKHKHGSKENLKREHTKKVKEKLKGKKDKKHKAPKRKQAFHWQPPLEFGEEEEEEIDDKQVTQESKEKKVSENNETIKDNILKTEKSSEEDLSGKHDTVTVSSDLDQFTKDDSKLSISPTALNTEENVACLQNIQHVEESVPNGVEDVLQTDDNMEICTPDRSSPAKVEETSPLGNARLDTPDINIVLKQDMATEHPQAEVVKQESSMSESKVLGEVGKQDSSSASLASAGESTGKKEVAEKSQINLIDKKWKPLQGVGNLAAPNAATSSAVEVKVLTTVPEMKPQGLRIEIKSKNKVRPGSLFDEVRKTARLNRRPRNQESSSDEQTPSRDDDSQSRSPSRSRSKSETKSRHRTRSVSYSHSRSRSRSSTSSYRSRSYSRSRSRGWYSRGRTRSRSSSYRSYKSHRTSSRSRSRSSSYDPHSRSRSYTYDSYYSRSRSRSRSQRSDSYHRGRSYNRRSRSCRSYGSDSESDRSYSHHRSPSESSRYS
In short: as §1

SEC24C = target: T3, SEC24C (UniProt P53992)
T3 sequence (whole entry): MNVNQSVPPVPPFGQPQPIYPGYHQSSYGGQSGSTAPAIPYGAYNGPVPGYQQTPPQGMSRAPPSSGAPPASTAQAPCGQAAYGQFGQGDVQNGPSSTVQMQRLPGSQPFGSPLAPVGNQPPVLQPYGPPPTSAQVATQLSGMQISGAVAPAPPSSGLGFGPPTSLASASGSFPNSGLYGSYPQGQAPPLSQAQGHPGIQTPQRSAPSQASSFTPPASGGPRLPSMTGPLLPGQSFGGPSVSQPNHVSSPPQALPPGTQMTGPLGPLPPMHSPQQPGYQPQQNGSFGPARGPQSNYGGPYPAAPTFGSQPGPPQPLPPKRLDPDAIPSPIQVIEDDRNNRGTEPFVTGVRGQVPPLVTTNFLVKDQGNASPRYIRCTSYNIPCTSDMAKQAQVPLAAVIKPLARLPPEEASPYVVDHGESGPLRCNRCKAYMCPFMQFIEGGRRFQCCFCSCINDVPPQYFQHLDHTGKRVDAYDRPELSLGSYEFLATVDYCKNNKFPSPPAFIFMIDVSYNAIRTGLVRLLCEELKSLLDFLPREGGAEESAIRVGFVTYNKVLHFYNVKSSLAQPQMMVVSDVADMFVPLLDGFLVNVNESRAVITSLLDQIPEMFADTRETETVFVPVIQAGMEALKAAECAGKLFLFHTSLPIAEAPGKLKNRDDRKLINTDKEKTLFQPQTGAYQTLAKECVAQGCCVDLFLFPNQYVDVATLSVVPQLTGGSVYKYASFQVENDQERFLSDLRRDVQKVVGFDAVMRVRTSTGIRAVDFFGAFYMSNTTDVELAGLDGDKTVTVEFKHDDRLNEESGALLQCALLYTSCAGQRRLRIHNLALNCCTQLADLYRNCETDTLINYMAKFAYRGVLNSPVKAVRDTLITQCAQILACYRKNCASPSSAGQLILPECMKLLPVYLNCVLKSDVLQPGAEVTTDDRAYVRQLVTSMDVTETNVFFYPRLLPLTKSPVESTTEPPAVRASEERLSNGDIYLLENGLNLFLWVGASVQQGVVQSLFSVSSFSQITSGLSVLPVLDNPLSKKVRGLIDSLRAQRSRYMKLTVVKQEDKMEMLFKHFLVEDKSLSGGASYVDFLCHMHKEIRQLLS
In short: as §1

SPAG7 = target: T4, SPAG7 (UniProt O75391)
T4 sequence (whole entry): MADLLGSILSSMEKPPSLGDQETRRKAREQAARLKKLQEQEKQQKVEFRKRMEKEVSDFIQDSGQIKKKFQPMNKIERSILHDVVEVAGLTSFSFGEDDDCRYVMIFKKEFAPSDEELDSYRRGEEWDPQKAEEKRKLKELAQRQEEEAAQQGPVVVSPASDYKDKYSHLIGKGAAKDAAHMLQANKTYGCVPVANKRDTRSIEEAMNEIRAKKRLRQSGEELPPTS
In short: as §1

[1] = target: T5, UniProt O95294|O95294-2|O95294-3|O95294-4
T5 sequence (whole entry): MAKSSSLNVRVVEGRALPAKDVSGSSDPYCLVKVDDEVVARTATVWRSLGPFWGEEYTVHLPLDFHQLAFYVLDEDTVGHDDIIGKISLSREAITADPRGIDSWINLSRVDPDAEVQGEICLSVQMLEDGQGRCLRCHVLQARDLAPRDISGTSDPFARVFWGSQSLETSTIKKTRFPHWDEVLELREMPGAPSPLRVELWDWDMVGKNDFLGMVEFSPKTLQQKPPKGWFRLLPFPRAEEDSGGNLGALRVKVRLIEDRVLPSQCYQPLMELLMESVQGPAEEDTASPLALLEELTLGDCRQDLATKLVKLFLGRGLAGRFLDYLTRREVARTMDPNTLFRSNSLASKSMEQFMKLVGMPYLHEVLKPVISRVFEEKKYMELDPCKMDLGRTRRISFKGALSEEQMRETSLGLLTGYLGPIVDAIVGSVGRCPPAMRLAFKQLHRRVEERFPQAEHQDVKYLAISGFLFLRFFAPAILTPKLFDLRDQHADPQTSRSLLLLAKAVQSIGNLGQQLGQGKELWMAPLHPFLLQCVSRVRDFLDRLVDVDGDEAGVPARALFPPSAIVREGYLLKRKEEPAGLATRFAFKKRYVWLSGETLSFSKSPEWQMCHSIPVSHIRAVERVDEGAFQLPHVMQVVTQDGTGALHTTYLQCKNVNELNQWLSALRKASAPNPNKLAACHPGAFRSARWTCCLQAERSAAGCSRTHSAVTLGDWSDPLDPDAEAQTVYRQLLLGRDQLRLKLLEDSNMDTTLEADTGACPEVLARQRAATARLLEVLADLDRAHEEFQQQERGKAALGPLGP
In short: as §1

[2] = target: T6, UniProt O95379-3|O95379-4
T6 sequence (whole entry): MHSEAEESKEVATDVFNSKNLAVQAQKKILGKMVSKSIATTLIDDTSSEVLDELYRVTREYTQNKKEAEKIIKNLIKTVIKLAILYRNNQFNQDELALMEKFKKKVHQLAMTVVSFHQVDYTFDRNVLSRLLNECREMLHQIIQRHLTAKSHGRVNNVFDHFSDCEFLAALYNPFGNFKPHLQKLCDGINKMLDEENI
In short: as §1

[3] = target: T7, UniProt O95983|O95983-2|K7EIE8
T7 sequence (whole entry): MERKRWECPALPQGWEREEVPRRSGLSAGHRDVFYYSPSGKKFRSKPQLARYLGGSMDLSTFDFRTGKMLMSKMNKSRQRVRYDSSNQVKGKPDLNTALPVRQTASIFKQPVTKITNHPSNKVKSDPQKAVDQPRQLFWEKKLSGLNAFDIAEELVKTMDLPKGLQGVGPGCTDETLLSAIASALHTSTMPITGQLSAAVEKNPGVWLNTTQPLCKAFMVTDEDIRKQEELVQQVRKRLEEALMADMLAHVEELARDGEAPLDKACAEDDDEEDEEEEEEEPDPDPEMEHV
In short: as §1

`Nc1ncnc2c1ncn2[C@@H]1O[C@H](COP(=O)(O)OP(=O)(O)OP(=O)(O)O)[C@@H](O)[C@H]1O` [adenosine triphosphate] gave an NP40-soluble protein abundance (GBP1; concentration: 1mM) of 0.968 ± 0.053, an NP40-soluble protein abundance (GBP1; concentration: 2mM) of 0.96 ± 0.0051 and an NP40-soluble protein abundance (GBP1; concentration: 4mM) of 0.945 ± 0.011. For the same compound, the NP40-soluble protein abundance (GBP1; concentration: 6mM) was 0.979 ± 0.015, the NP40-soluble protein abundance (GBP1; concentration: 8mM) was 0.922 ± 0.018 and the NP40-soluble protein abundance (GBP1; concentration: 10mM) was 0.936 ± 0.03. The NP40-soluble protein abundance (NKTR; concentration: 1mM) was 1.53 ± 0.25, the NP40-soluble protein abundance (NKTR; concentration: 2mM) was 1.63 ± 0.19 and the NP40-soluble protein abundance (NKTR; concentration: 4mM) was 1.68 ± 0.23. The NP40-soluble protein abundance (NKTR; concentration: 6mM) was 1.83 ± 0.22, the NP40-soluble protein abundance (NKTR; concentration: 8mM) was 1.75 ± 0.19 and the NP40-soluble protein abundance (NKTR; concentration: 10mM) was 1.75 ± 0.22. It also gave an NP40-soluble protein abundance (SEC24C; concentration: 1mM) of 0.99 ± 0.055, an NP40-soluble protein abundance (SEC24C; concentration: 2mM) of 0.987 ± 0.057 and an NP40-soluble protein abundance (SEC24C; concentration: 4mM) of 0.98 ± 0.043. The NP40-soluble protein abundance (SEC24C; concentration: 6mM) was 0.919 ± 0.095, the NP40-soluble protein abundance (SEC24C; concentration: 8mM) was 0.981 ± 0.019 and the NP40-soluble protein abundance (SEC24C; concentration: 10mM) was 0.984 ± 0.074. It also gave an NP40-soluble protein abundance (SPAG7; concentration: 1mM) of 0.972 ± 0.053, an NP40-soluble protein abundance (SPAG7; concentration: 2mM) of 0.964 ± 0.047 and an NP40-soluble protein abundance (SPAG7; concentration: 4mM) of 0.964 ± 0.04. For the same compound, the NP40-soluble protein abundance (SPAG7; concentration: 6mM) was 0.969 ± 0.046, the NP40-soluble protein abundance (SPAG7; concentration: 8mM) was 0.9594 ± 0.0036 and the NP40-soluble protein abundance (SPAG7; concentration: 10mM) was 0.903 ± 0.058. The NP40-soluble protein abundance ([1]; concentration: 1mM) was 0.95 ± 0.03, the NP40-soluble protein abundance ([1]; concentration: 2mM) was 0.96 ± 0.069 and the NP40-soluble protein abundance ([1]; concentration: 4mM) was 1.01 ± 0.058. It also gave an NP40-soluble protein abundance ([1]; concentration: 6mM) of 0.994 ± 0.11, an NP40-soluble protein abundance ([1]; concentration: 8mM) of 0.962 ± 0.13 and an NP40-soluble protein abundance ([1]; concentration: 10mM) of 0.965 ± 0.15. It also gave an NP40-soluble protein abundance ([2]; concentration: 1mM) of 0.855 ± 0.036, an NP40-soluble protein abundance ([2]; concentration: 2mM) of 0.93 ± 0.019 and an NP40-soluble protein abundance ([2]; concentration: 4mM) of 0.885 ± 0.032. It also gave an NP40-soluble protein abundance ([2]; concentration: 6mM) of 0.9504 ± 0.0062, an NP40-soluble protein abundance ([2]; concentration: 8mM) of 0.932 ± 0.035 and an NP40-soluble protein abundance ([2]; concentration: 10mM) of 0.85 ± 0.1. The NP40-soluble protein abundance ([3]; concentration: 1mM) was 1.03 ± 0.12, the NP40-soluble protein abundance ([3]; concentration: 2mM) was 0.983 ± 0.078 and the NP40-soluble protein abundance ([3]; concentration: 4mM) was 0.98 ± 0.035.
